# Screening results (PubChem)
# This is one part of a sample in which hits are shown more often than they occur.
# Pf Dd2 growth – inhibitors of Plasmodium falciparum Dd2 growth | P. falciparum Dd2 growth, SYBR Green, 72 h | Potency, µM (top dose mostly 28.9 µM), for inactives: top-dose activity, negative = inhibition, actives largely listed as inhibitors | 120,000 compounds, 4.3% hits | AID 1347417; active = well fitted inhibition curve with a large enough effect;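 also: plate controls were DMSO vehicle for no effect and reference drug for full effect; nearly all actives have a fitted effect of over 65% in size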
#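 Infected erythrocytes (Dd2, 0.3% parasitemia, 2.5% hematocrit final) are added to compound in RPMI-1640/Albumax II medium, grown 72 h at 37C in low oxygen, then lysed with saponin/Triton-X containing SYBR Green and read by fluorescence.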
# An asterisk follows results filed as active; i = inactive; [ ] = another dose, or the depositor's remark. Potency is read from the fitted curve at half-maximal effect.
SMILES,Pf Dd2 growth
O=C(NC1CCCCC1)C1CN(C(=O)c2ccc(F)cc2)CC12CCOCC2 (stereo not drawn),-0.3%
CC(C)(C)c1ccc(-c2cc(C[C@H]3CNCC[C@H]3CC(=O)N3CCCCC3)no2)cc1,5.01µM*
COc1ccc(NC(=O)c2ccc3c(c2)C(O)CCCCCN3C)cn1 (stereo not drawn),-40.2%
COC(=O)c1ccccc1NC(=O)c1nc(S(=O)(=O)Cc2cccc(C)c2)ncc1Cl,43.3%[5.79 µM]
COc1cccc(/C=C/C(=O)Nc2ccc3nc(N4CCN(C)CC4)cc(C)c3c2)c1OC,1.26µM*
COc1ccc(C(=O)N2CCCC(n3cc(-c4nc(C)no4)nn3)C2)cc1 (stereo not drawn),i
COc1ccc(-c2nc3cc(C)ccn3c2NC(=O)c2ccc(F)cc2)cc1,21.1%
Cc1ccc(NC(=O)c2cnc(N3CCCCC3)c3ccccc23)cc1Cl,-21.9%
Cc1noc(C)c1[S+](=O)([O-])N1CCC2(CC1)Cc1ccccc1NC2=O,-10.6%
CCC(CC)C(=O)N1CCC(N2C(=O)C3(CCCCC3)C2c2ccncc2)CC1 (stereo not drawn),-18.7%
Cc1ccc(C)c(Nc2nn3c(=O)c4ccc(C(=O)NC5CCCCC5)cc4nc3s2)c1,-24.7%
COc1ccc(NC(=O)C2Cc3ccccc3CN2S(=O)(=O)c2ccccc2)cc1OC (stereo not drawn),-24.6%
Cc1cc(=O)n2nc(N3CCC(C(=O)NCCCOC(C)C)CC3)sc2n1,39.8%
CC(=O)c1ccc(NC(=O)CSc2nc3c(=O)n(C)c(=O)n(C)c3n2C)cc1,8.1%
CCC(C(=O)N1CCc2onc(-c3ccc(F)c(F)c3)c2C1)n1cccn1 (stereo not drawn),-24.4%
COc1ccc(C2c3c(oc4ccc(Cl)cc4c3=O)C(=O)N2CCCN(C)C)cc1OC (stereo not drawn),i
O=C(CC(F)(F)F)NCCc1noc(-c2ccccc2)n1,-18.3%
CN(C)c1nccnc1OC1CCN(C(=O)C2CCCCC2)C1 (stereo not drawn),i
CCOc1ccccc1NC(=O)CSc1c(C)cnc2c1c(=O)n(C)c(=O)n2C,-11.8%
COC(=O)C1=C(C)N=C2SC=C(CC(=O)NCCc3cccs3)N2C1c1cccc(OC)c1 (stereo not drawn),i
CCOC(=O)c1ccc(N2C(=O)c3n[nH]c(C)c3C2c2ccc(C(C)(C)C)cc2)cc1 (stereo not drawn),22.6%
COC(=O)[C@@H](C)NC(=O)[C@H]1CN(S(=O)(=O)c2ccccc2)CCN1C(=O)NC1CCCCC1,13.7%
COC(=O)c1ccccc1N(C)S(=O)(=O)c1cc2c3c(c1)CC(=O)N3CCC2,7.94µM*
COc1cc(OC)c(N(C)C(=O)CSc2c3c(nc4ccc(Cl)cc24)CCCC3)cc1Cl,11.2µM*
Cc1nn(-c2ccc(C(C)C)cc2)c(C)c1[C@@H]1C=C[C@@H](NCc2cccc(C#N)c2)C1,4.47µM*
SMILES,Pf Dd2 growth
Cc1ccc(-c2[nH]c3ccccc3c2SCCNC(=O)c2ccc(S(=O)(=O)N3CCOCC3)cc2)cc1,10µM*
Oc1c(C(Nc2ccccn2)c2ccccc2F)ccc2cccnc12 (stereo not drawn),1.12µM*
Cc1cnc(CC2CCN(C(=O)C3CCOC3)CC2)n1Cc1ccc(F)cc1 (stereo not drawn),-2.6%
CCOC(=O)C1=C(C)N=C2SC=C(CC(=O)NCc3ccco3)N2C1c1ccccc1F (stereo not drawn),-18.4%
COc1cccc(-c2noc(-c3ccc(NCCn4cccn4)nc3)n2)c1OC,12.6µM*
Cc1ccc(Cl)cc1-n1ncc2c(N3CCC(C)CC3)ncnc21,0.4%
O=C(NCCc1ccc(Cl)cc1)c1nc(-c2ccc(F)cc2)c2ccccn12,10.8%
CCN1C(=O)CCN(C(=O)c2ccc3[nH]ccc3c2)CC12CCOCC2,-10.4%
Cc1cc(C)c2c(=O)c3c(oc2c1)C(=O)N(Cc1ccco1)C3c1ccccc1F (stereo not drawn),37.3%
COCCN1CCN(C[C@@H]2C=C(C)[C@H](Cc3nnc(-c4ccc(N(C)C)cc4)o3)C[C@H]2C(C)C)CC1,3.98µM*
CC(=O)c1ccccc1OCC(O)Cn1c(CO)nc2ccccc21 (stereo not drawn),i
CCOC(=O)c1c(C)[nH]c(CCC(=O)NCCCN2CCN(c3ccc(F)cc3)CC2)c1C,-16.9%
COc1ccc(-n2nc(C3CCCN(Cc4cccs4)C3)[nH]c2=O)cc1 (stereo not drawn),-2.9%
COc1ccc(-c2nc3cc(C)ccc3cc2CN2CCC[C@H]2C(N)=O)cc1OC,-5.5%
CC(C)(C)OC(=O)N1CC(NCc2ccc(C(F)(F)F)cc2)C1,-7.4%
O=C(Nc1cccc(Cl)c1F)N1CCCC1c1nncn1-c1ccccc1 (stereo not drawn),-7.6%
CCOc1nccnc1NC1CCN(C(=O)c2cccn2C)CC1,35.2%[5.79 µM]
COc1ccc(S(=O)(=O)NC(C)(C)CO)cc1-c1nnc2c3ccccc3c(C)nn12,i
COc1ccccc1CC(=O)N1CCC2(CC1)N=C(c1ccc(Cl)cc1)NO2,-35.5%
O=C(NCC12CC3CC(CC(C3)C1)C2)c1cc2nc(-c3ccc(F)cc3)cc(C(F)(F)F)n2n1,-1.7%
COc1ccc(C(=O)N2CCCN(c3cc(-c4ccc(Cl)cc4)[nH]n3)CC2)cc1F,-24.0%
O=C(c1ccncc1)N1CC2CCC(C1)N2CC1CCCC1,-7.7%[44.1 µM]
NC(=O)c1ccc(NC(=O)C[C@H]2NC(=O)c3ccccc3NC2=O)cc1,4.6%
CCCN1CCCC2(Cc3ccccc3CN(C(=O)Cc3ccccc3)C2)C1 (stereo not drawn),6.31µM*
Cc1ccc(NC(=O)N[C@H]2CCN3C(=O)[C@H]4CCCN4C(=O)[C@H]23)cc1,-8.0%[44.1 µM]
SMILES,Pf Dd2 growth
CSc1ncc(Cl)c(C(=O)Nc2ccc(S(=O)(=O)Nc3nccc(C)n3)cc2)n1,22.7%
Cc1ccc(Cl)cc1N1CCN(C(=O)C2CCN(S(=O)(=O)c3c(C)noc3/C=C/c3ccccc3F)CC2)CC1,-11.5%
O=C(Cn1c(SCc2cccc(F)c2)nc2ccncc21)Nc1ccc(Cl)cc1F,28.3%
CCOc1ccccc1NC(=O)c1c(NC(=O)COc2ccc(Cl)cc2)sc2c1CCCCC2,i
O=C(c1ccco1)N1CCCC(CCc2cccc(F)c2)C1 (stereo not drawn),-10.0%
CNC(=O)c1cc(Nc2nnc(-c3ccc(O)cc3)c3ccccc23)ccc1OC,i
Cc1cccc(Oc2coc3cc(OCC(=O)NC4CCCCC4)ccc3c2=O)c1,10µM*
COCc1noc([C@@H]2CN(Cc3ccc(C)cn3)C[C@H]2COC)n1,19.5%
COc1ccc(CNC(=O)C(=O)Nc2cccc(C)c2C)cc1,28.7%
CC(C)C[C@@H]1N[C@H](C(=O)NC2CCC2)Cc2cn(CC3CC3)c3cccc1c23,14.1µM*
O=C(NCc1nnc2cc(-c3nc(C4CC4)no3)ccn12)c1cccc(Cl)c1,i
O=C(NCc1ccnc2[nH]ccc12)c1cccc2[nH]ccc12,1.3%[44.1 µM]
